Screening data (PubChem)
C diff growth – C. difficile growth inhibition | Clostridium difficile clinical isolate growth, OD600, 24 h; active compounds read low | growth activity, negative = inhibition, % at 16 µg/mL (by protocol) | actives 0.25% (n = 86,000) | AID 1259249;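 active = mean growth activity at or below -80% and every replicate also at or below -80%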;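 also: 0% = DMSO wells and -100% = levofloxacin 16 µg/mL wells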
Active calls of the source: *. Many of the other results were omitted from the sample, so hits are more common in it than they were.

For O=C(C[C@@H]1CC[C@H]2[C@@H](COC[C@H](O)CN2C(=O)Nc2ccc(C(F)(F)F)cc2)O1)NCC1CCCCC1 the results were C diff growth -5.
N#Cc1cccc(-c2ccc(C3[C@@H]4CN(Cc5ccccc5)C[C@H]3N4)cc2)c1 (some centres undefined) was read as C diff growth 34.
For C[C@H]1CN([C@@H](C)CO)S(=O)(=O)c2ccc(/C=C/c3ccccc3)cc2O[C@@H]1CN(C)Cc1ccc(C(=O)O)cc1 the results were C diff growth 17.
CCCNC(=O)N[C@H]1CC[C@H](CC(=O)NC2CCCCC2)O[C@H]1CO was read as C diff growth 2.
CCCN(C)C[C@H]1OCCCC[C@@H](C)Oc2ccc(NC(=O)Nc3ccc(C(F)(F)F)cc3)cc2C(=O)N([C@@H](C)CO)C[C@H]1C was read as C diff growth -107*.
Screening C[C@H]1CCCCO[C@H](CN(C)CC2CC2)[C@@H](C)CN([C@@H](C)CO)C(=O)c2cc(NC(=O)Nc3ccc(C(F)(F)F)cc3)ccc2O1 returned C diff growth 0.
COc1ccccc1CN1C[C@@H]2N[C@H](C1)C2c1ccc(/C=C/c2ccccc2)cc1 (some centres undefined) was read as C diff growth -90*.
`CCC(=O)N(C)C[C@H]1Oc2cc(C#CC(C)(C)O)ccc2S(=O)(=O)N([C@@H](C)CO)C[C@@H]1C` gave C diff growth -3.
Fc1cccc(CN2C[C@@H]3N[C@H](C2)C3c2ccc(-c3ccccc3)cc2)c1 (some centres undefined) was read as C diff growth -99*.
For C[C@@H]1CN([C@@H](C)CO)S(=O)(=O)c2ccc(/C=C/c3ccccc3)cc2O[C@@H]1CN(C)Cc1ccc(C(=O)O)cc1 the results were C diff growth -9.
For CN(C)C(=O)c1cccc(-c2ccc(C3[C@@H]4CN(Cc5ccccc5F)C[C@H]3N4)cc2)c1 (some centres undefined) the results were C diff growth 59.
Screening CC(C)NC(=O)N(C)C[C@@H]1Oc2cc(C#C[C@H](C)O)ccc2S(=O)(=O)N([C@@H](C)CO)C[C@@H]1C returned C diff growth -4.
`O=C(C[C@H]1CC[C@H]2[C@@H](COC[C@H](O)CN2C(=O)Nc2ccc(C(F)(F)F)cc2)O1)NCCc1ccncc1` gave C diff growth -18.
`Cc1ccc(S(=O)(=O)NCC[C@@H]2CC[C@H](NC(=O)Nc3ccccc3F)[C@H](CO)O2)cc1` gave C diff growth -2.
For Cc1ccc(-c2ccc(C3[C@@H]4CN(Cc5cccnc5)C[C@H]3N4)cc2)cc1 (some centres undefined) the results were C diff growth 3.
C[C@@H]1CN([C@H](C)CO)C(=O)c2cc(NC(=O)CCCCCC(=O)Nc3ccccc3N)ccc2O[C@@H]1CN(C)S(=O)(=O)c1ccccc1 was read as C diff growth -8.
CO[C@@H]1CN(C)C(=O)c2cc(NC(=O)Nc3ccccc3)ccc2OC[C@@H](C)NC[C@@H]1C was read as C diff growth 0.
For COc1cccc(-c2ccc(C3[C@@H]4CN(S(=O)(=O)c5ccccc5)C[C@H]3N4)cc2)c1 (some centres undefined) the results were C diff growth 60.
Cc1ccccc1-c1ccc(C2[C@H]3CNC[C@@H]2N3C(=O)Nc2ccc(F)cc2)cc1 (some centres undefined) was read as C diff growth 59.
COc1ccc(CN(C)C[C@@H]2OCCCC[C@@H](C)Oc3ccc(NS(C)(=O)=O)cc3C(=O)N([C@H](C)CO)C[C@H]2C)cc1 was read as C diff growth 2.
For C[C@@H]1CN([C@@H](C)CO)C(=O)c2cc(NC(=O)Nc3ccc(C(F)(F)F)cc3)ccc2O[C@@H](C)CCCCO[C@H]1CN(C)Cc1ccc(C(F)(F)F)cc1 the results were C diff growth 3.
For Fc1cccc(CN2C[C@@H]3N[C@H](C2)[C@@H]3c2ccc(-c3cccc(F)c3)cc2)c1 the results were C diff growth -94*.
O=C(C1CCC1)N1CC2(C1)[C@H](c1ccccc1)[C@@H](CO)N2C(=O)CC1CC1 was read as C diff growth 5.
Screening CO[C@H]1CN(C)C(=O)c2ccc(NC(=O)Nc3cc(Cl)cc(Cl)c3)cc2OC[C@H](C)NC[C@H]1C returned C diff growth -96*.
CCCc1cn([C@H]2C[C@@H]3O[C@H](CO)CC[C@@H]3O[C@@H]2CCc2ccc(-c3ccccc3C#N)cc2)nn1 was read as C diff growth 3.
For CO[C@H]1CN(C)C(=O)c2cc(NC(C)=O)ccc2OC[C@@H](C)N(CC2CCCCC2)C[C@H]1C the results were C diff growth -1.
